From PubChem BioAssay AID1159580 (chemical genetic matrix, 2015)
Among all 5,500 compounds or so, about 2,000 (36%) were called active. Roughly 18% stayed inconclusive and do not appear here. No stated cut-off is given here; in the data, active means normalized growth mostly below about 0.91 (no sharp cut-off); inconclusive means no clear call, values can overlap the other calls; inactive means mostly above about 0.92. This is one part of the list.

Assay: chemical genetic growth profiling, strain panel (AID 1159580);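 further: tested at 20 µM; growth read once vehicle control cultures reached saturation at 30 °C; 1 = growth at the plate median or of vehicle wells; lower values mean less growth of the strain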
Conditions: growth OD

Measured: normalized growth

CCCC(=O)Nc1ccc(OCC(O)CNC(C)C)c(C(C)=O)c1 (configuration not stated)
inactive: S. cerevisiae deletion strains, locus YJR075W, strain HOC1, hits give low values 1.03 | S. cerevisiae deletion strains, locus YKL009W, strain mrt4, hits give low values 1.02 | S. cerevisiae deletion strains, locus YKL068W, hits give low values 1.02 | S. cerevisiae deletion strains, locus YKL085W, strain MDH1 (second series), hits give low values 1.01 | S. cerevisiae deletion strains, locus YKL085W, strain MDH1, hits give low values 1.01 | S. cerevisiae deletion strains, locus YKL160W, strain elf1, hits give low values 1.02 | S. cerevisiae deletion strains, locus YKL190W, strain CNB1, hits give low values 1.01 | S. cerevisiae deletion strains, locus YKR001C, strain vps1, hits give low values 1.04 | S. cerevisiae deletion strains, locus YKR026C, strain gcn3, hits give low values 1.01 | S. cerevisiae deletion strains, locus YKR091W, strain srl3, hits give low values 1 | S. cerevisiae deletion strains, locus YLL001W, strain dnm1, hits give low values 1.02 | S. cerevisiae deletion strains, locus YLL026W, hits give low values 1.01 | S. cerevisiae deletion strains, locus YLL041C, strain sdh2, hits give low values 1.01 | S. cerevisiae deletion strains, locus YLR027C, strain aat2, hits give low values 1.01 | S. cerevisiae deletion strains, locus YLR039C, strain RIC1, hits give low values 1.06 | S. cerevisiae deletion strains, locus YLR058C, strain SHM2, hits give low values 1.01 | S. cerevisiae deletion strains, locus YLR102C, strain apc9, hits give low values 1.01 | S. cerevisiae deletion strains, locus YLR113W, strain HOG1, hits give low values 0.999 | S. cerevisiae deletion strains, locus YLR221C, strain rsa3, hits give low values 1.01 | S. cerevisiae deletion strains, locus YLR258W, strain gsy2, hits give low values 1.02 | S. cerevisiae deletion strains, locus YLR262C, strain YPT6 (second series), hits give low values 1.02 | S. cerevisiae deletion strains, locus YLR262C, strain YPT6, hits give low values 1.02 | S. cerevisiae deletion strains, locus YLR268W, strain sec22, hits give low values 1.05 | S. cerevisiae deletion strains, locus YLR320W, strain mms22, hits give low values 1 | S. cerevisiae deletion strains, locus YLR330W, strain CHS5, hits give low values 1.01 | S. cerevisiae deletion strains, locus YLR342W, strain FKS1 (second series), hits give low values 1 | S. cerevisiae deletion strains, locus YLR342W, strain FKS1, hits give low values 1.01 | S. cerevisiae deletion strains, locus YLR357W, strain rsc2, hits give low values 0.97 | S. cerevisiae deletion strains, locus YLR370C, strain arc18, hits give low values 1.02 | S. cerevisiae deletion strains, locus YLR371W, strain rom2, hits give low values 1.02 | S. cerevisiae deletion strains, locus YLR384C, strain iki3, hits give low values 1.01 | S. cerevisiae deletion strains, locus YLR418C, strain cdc73, hits give low values 1.05 | S. cerevisiae deletion strains, locus YML016C, strain PPZ1, hits give low values 1.01 | S. cerevisiae deletion strains, locus YML032C, strain rad52, hits give low values 1.02 | S. cerevisiae deletion strains, locus YML120C, strain ndi1, hits give low values 0.999 | S. cerevisiae deletion strains, locus YML124C, strain tub3, hits give low values 1.02 | S. cerevisiae deletion strains, locus YMR058W, strain fet3, hits give low values 1 | S. cerevisiae deletion strains, locus YMR078C, strain ctf18, hits give low values 1.02 | S. cerevisiae deletion strains, locus YMR125W, strain sto1, hits give low values 1 | S. cerevisiae deletion strains, locus YMR129W, hits give low values 1.01 | S. cerevisiae deletion strains, locus YMR205C, strain PFK2, hits give low values 1 | S. cerevisiae deletion strains, locus YMR223W, strain ubp8, hits give low values 1 | S. cerevisiae deletion strains, locus YMR231W, strain pep5, hits give low values 1.02 | S. cerevisiae deletion strains, locus YMR263W, strain SAP30, hits give low values 1.02 | S. cerevisiae deletion strains, locus YMR307W, strain GAS1, hits give low values 1.03 | S. cerevisiae deletion strains, locus YNL067W, strain RPL9B, hits give low values 1.03 | S. cerevisiae deletion strains, locus YNL071W, strain lat1, hits give low values 1.02 | S. cerevisiae deletion strains, locus YNL128W, strain TEP1, hits give low values 1.01 | S. cerevisiae deletion strains, locus YNL153C, strain GIM3, hits give low values 1.02 | S. cerevisiae deletion strains, locus YNL183C, strain NPR1, hits give low values 0.97 | S. cerevisiae deletion strains, locus YNL209W, strain ssb2, hits give low values 1.04 | S. cerevisiae deletion strains, locus YNL233W, strain BNI4, hits give low values 1.01 | S. cerevisiae deletion strains, locus YNL248C, strain rpa49, hits give low values 1.03 | S. cerevisiae deletion strains, locus YNL250W, strain rad50, hits give low values 1.01 | S. cerevisiae deletion strains, locus YNL271C, strain bni1, hits give low values 1.02 | S. cerevisiae deletion strains, locus YNL298W, strain CLA4, hits give low values 1.02 | S. cerevisiae deletion strains, locus YNL307C, strain MCK1, hits give low values 1.02 | S. cerevisiae deletion strains, locus YNL322C, strain KRE1 (second series), hits give low values 1.03 | S. cerevisiae deletion strains, locus YNL322C, strain KRE1, hits give low values 1.01 | S. cerevisiae deletion strains, locus YNR049C, strain mso1, hits give low values 1.01 | S. cerevisiae deletion strains, locus YNR052C, strain pop2, hits give low values 1.02 | S. cerevisiae deletion strains, locus YOL006C, strain TOP1, hits give low values 1.07 | S. cerevisiae deletion strains, locus YOL012C, strain htz1 0.744 | S. cerevisiae deletion strains, locus YOL147C, strain pex11, hits give low values 1.02 | S. cerevisiae deletion strains, locus YOR001W, strain rrp6, hits give low values 1.01 | S. cerevisiae deletion strains, locus YOR061W, strain CKA2, hits give low values 1.01 | S. cerevisiae deletion strains, locus YOR069W, strain VPS5, hits give low values 1.01 | S. cerevisiae deletion strains, locus YOR070C, strain gyp1, hits give low values 1.02 | S. cerevisiae deletion strains, locus YOR080W, strain dia2, hits give low values 1.02 | S. cerevisiae deletion strains, locus YOR083W, strain WHI5, hits give low values 0.988 | S. cerevisiae deletion strains, locus YOR106W, strain vam3, hits give low values 1.03 | S. cerevisiae deletion strains, locus YOR136W, strain idh2, hits give low values 1.01 | S. cerevisiae deletion strains, locus YOR144C, strain elg1, hits give low values 1.02 | S. cerevisiae deletion strains, locus YOR184W, strain ser1, hits give low values 1.03 | S. cerevisiae deletion strains, locus YOR231W, strain MKK1, hits give low values 0.993 | S. cerevisiae deletion strains, locus YOR265W, strain rbl2, hits give low values 1.02 | S. cerevisiae deletion strains, locus YOR270C, strain vph1, hits give low values 1.07 | S. cerevisiae deletion strains, locus YOR290C, strain snf2, hits give low values 1.05 | S. cerevisiae deletion strains, locus YOR316C, strain cot1, hits give low values 1.02 | S. cerevisiae deletion strains, locus YPL051W, strain arl3, hits give low values 1 | S. cerevisiae deletion strains, locus YPL055C, strain LGE1, hits give low values 1.07 | S. cerevisiae deletion strains, locus YPL078C, strain atp4, hits give low values 1.03 | S. cerevisiae deletion strains, locus YPL106C, strain sse1, hits give low values 1.02 | S. cerevisiae deletion strains, locus YPL240C, strain hsp82, hits give low values 1.03 | S. cerevisiae deletion strains, locus YPL241C, strain CIN2, hits give low values 1.01 | S. cerevisiae deletion strains, locus YPL256C, strain CLN2, hits give low values 0.992 | S. cerevisiae deletion strains, locus YPR119W, strain clb2, hits give low values 1.01 | S. cerevisiae deletion strains, locus YPR141C, strain kar3, hits give low values 1.01 | S. cerevisiae deletion strains, locus YPR163C, strain tif3, hits give low values 1.02 | S. cerevisiae deletion strains, locus YPR167C, strain met16, hits give low values 1.01 | S. cerevisiae deletion strains, strain wtn01, hits give low values 1.03 | S. cerevisiae strains, strain wild type, hits give low values 1.02
